Experimental data published in PubChem BioAssay AID893 (National Center for Advancing Translational Sciences (NCATS), 2007).
Several values for one entry are separate records, joined by “and”; a condition that tells them apart may be missing. Identical values can stand only once. In all, about 75,000 compounds went through this assay and about 5,700 (7.6%) were called active. Another 7% or so got no clear call; they are omitted. Calls come from the whole dose curve; as a rule, active = well fitted inhibition curve with a large enough effect; inconclusive = small, poorly fitted or top-dose-only effect; inactive = no such curve, though single readings can be large or run the other way. This excerpt belongs to a sample that is enriched for actives.

What follows are compounds tested against 3-hydroxyacyl-CoA dehydrogenase type-2 (Homo sapiens) (UniProt Q99714) (assay: qHTS Assay for Inhibitors of HSD17B4, hydroxysteroid (17-beta) dehydrogenase 4). Conditions: recombinant HSD17B10, NADH fluorescence kinetic; series mostly up to 57.1 µM; activity change, negative = inhibition: at the top concentration.
Procedure, shortened: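 20 nM HADH2, pH 9.0 Tris/Tween; cpd preinc 15 min RT; start w/ 1 mM NAD+ + 90 uM b-hydroxybutyryl-CoA; kinetic fluor ex360/em450 q30s x 4 min; delta last-first.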
% is set by controls: 0 for no effect and ±100 for the full control effect; potency is the fitted concentration of half-maximal effect.
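Note: the protocol describes HADH2 (HSD17B10) and not the HSD17B4 of the title; nearly all actives have a fitted effect of over 70% in size.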

Activity change, negative = inhibition, inactive:
COc1nc(NCc2ccc(Cl)cc2)nc(OC)n1 9.75%
O=c1c(-c2ccc(F)cc2)nc2cnc(N3CCNCC3)nc2n1Cc1cccs1 13.7%
CCOC(=O)C1CCCCN1Cc1ccc(OC)c(OC)c1OC (stereo not given) 3.61%
CC1(C)OC2CO[C@]3(COS(N)(=O)=O)OC(C)(C)OC3C2O1 (stereo not given in full) 4.95%
Cc1ccc(Cn2ccc(NC(=O)C3C4CCC(C4)C3C(=O)O)n2)cc1 (stereo not given) -2.8%
CC(C(=O)Nc1ccccc1-c1ccccc1)N1CCOCC1 (stereo not given) 12.3%
CCN(CC)S(=O)(=O)N1CCC(C(=O)NC(C)CCc2ccccc2)CC1 (stereo not given) -6.36%
CCN(CC)S(=O)(=O)c1cc(C(=O)Nc2ccccn2)ccc1C 4.29%
COc1ccc(CCN=C2SCC(=O)N2C)cc1OC 11.7%
OCCCNCc1ccccn1 -1.43% [at 11.4 µM]
CC(Cc1ccccc1)C(=O)N(C)Cc1ccccc1 (stereo not given) -7.16%
Cc1ccc2oc(=O)ccc2c1 3.68%
Brc1cccc(-c2nnc3n2CCC3)c1 0.616%
O=C(NCc1ccccn1)Nc1ccc(F)cc1 7.82%
CSc1nnc2c(n1)OC(c1cn(C)c3ccccc13)N(C(C)=O)c1ccccc1-2 (stereo not given) 0.0624%
COc1ccc(-c2nnco2)cc1OC -8.86%
CSCCC(Nc1nc2ccccc2s1)C(=O)O (stereo not given) -0.585%
CCCCOc1ccc(NC(=O)CSCC(=O)OCC)cc1 1.87%
Cc1nnc(SCC(=O)Nn2cnnc2)s1 2.74%
O=C(NCc1ccccn1)c1c(O)c2c([nH]c1=O)CCCC2 -2.63%
O=C(NCc1cn2ccsc2n1)Nc1ccc(Cl)cc1 10.3%
CC(Sc1nc2ccccc2c(=O)n1Cc1ccco1)C(=O)c1ccccc1 (stereo not given) 7.76%
CCCC[C@H]1C(=O)N(c2ccccc2)N(c2ccc(O)cc2)C1=O -15.3% [at 25.6 µM]
COc1ccccc1Cn1c(=S)[nH]c2cc(C(=O)N3CCN(C)CC3)ccc2c1=O 0.149%
Nc1nc2nc(Cl)[nH]c2c(=O)[nH]1 -5.13%
O=C(O)C1CCN(c2ncnc3ccc(-c4ccccc4C(F)(F)F)cc23)CC1 -0.266%
CCC(=O)c1ccc(OCC(O)CN2CC(C)OC(C)C2)cc1 (stereo not given) 0.889%
COc1ccc(Oc2ncc3nc(C)c(=O)n(-c4ccccc4)c3n2)cc1 4.75%
Cc1c(O)cc(O)c2c(=O)c(-c3ccc(O)cc3)coc12 1.02%
c1ccc(-n2ncc3c2ncn2c(CSc4nc5ccccc5s4)nnc32)cc1 5.97%
CN(C)/C=C1/Nc2ccccc2C1=O -21.3%
CCCC(C(=O)N1CCOCC1)N1C(=O)C2C3C=CC(C3)C2C1=O (stereo not given) 3.68%
O=C(Nc1cccc2c1CCCC2)C1CCN(C(=O)NC2CCCCC2)CC1 -3.12%
NS(=O)(=O)c1ccc(CCNC(=O)Nc2ccc(Cl)cc2)cc1 -7.81%
Cc1ccc(S(=O)(=O)N2CC(=O)Nc3ccccc32)cc1C 89.7%
COc1ccc(Cl)cc1S(=O)(=O)N1CCN(CC(=O)C(C)(C)C)CC1 5.3%
CC(C)n1c(C(O)c2ccccc2)nc2ccccc21 (stereo not given) 12.2%
Cc1cc(C)c2cc(CN(Cc3cccs3)Cc3nnnn3CC3CCCO3)c(=O)[nH]c2c1 (stereo not given) -5.81%
Cc1cc(C)c2[nH]c(=O)c(C(c3nnnn3Cc3ccc4c(c3)OCO4)N3CCCC3)cc2c1 (stereo not given) 51.7%
CC(C)=CCC/C(C)=C/CO/N=C1/C[C@@H](O)[C@@H](O)[C@@H]2[C@@H]3C(=O)N(C(C)(C)C)C(=O)[C@H]3CC[C@H]12 0.507% [at 11.4 µM]

Potency, inactive:
CS(=O)(=O)N1CCN(C(=O)c2cc3ccccc3oc2=O)CC1

Potency, active:
COc1c(C)c2c(c(O)c1C/C=C(\C)CCC(=O)O)C(=O)OC2 12.6 µM and 25.1 µM
c1ccc2[nH]c(-c3nc4ccccc4[nH]3)nc2c1 25.1 µM
COc1ccc(-c2nc3cnc(Oc4ccccc4)nc3n(Cc3cccs3)c2=O)cc1 12.6 µM
Cc1cccn2c(=O)c3cc(C#N)c(=NC(=O)c4cccnc4)n(CC4CCCO4)c3nc12 (stereo not given) 7.94 µM
CCOC(=O)Cc1c(C)nc2c(C#N)c(C)nn2c1C 25.1 µM
O=C1NC(c2cc3c(cc2Cl)OCO3)Oc2ccccc21 (stereo not given) 31.6 µM
Cc1c2c(nc3ccccc13)-c1cccc(=O)n1C2 7.94 µM
CN1CCN(c2ncc3nc(-c4ccc(Cl)cc4)c(=O)n(-c4ccccc4)c3n2)CC1 25.1 µM
CN(c1nc2ccccc2n2c(-c3ccco3)nnc12)S(=O)(=O)c1ccccc1 1 µM
